Measured values published in PubChem BioAssay.
Active and inactive are the calls of the source.

What was measured:
[1] = test system: Wnt5a (protein binding on small-molecule microarray); experiment: small molecules binding Wnt5a protein – biophysical, small-molecule microarray, 635/667 nm fluorescence, primary screen (AID 1142); conditions: 635 nm fluorescence, higher = more signal;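 further: fluorescence read at 667 nm with signal to noise per printed feature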
[2] = ATP-based viability of Huh7 replicon cells – cell-based, CellTiter-Glo luminescence, basal, 48 h, cytotoxicity control for HCV replication inhibitor project, primary screen (AID 1143); conditions: higher = more signal, called active from +8 up or from −8 down;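 further: Huh7 hepatoma cells carrying a hepatitis C replication reporter with no stimulus; test concentration not given here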
[3] = basal CRE-LacZ reporter activity in PC12 – cell-based, unstimulated, primary screen (AID 1145); conditions: no forskolin, luminescence, 4.5 h, higher = more signal, called active from +8 up or from −8 down
[4] = forskolin-driven CRE-LacZ activity in PC12 – cell-based, CRE-LacZ reporter, forskolin-stimulated, primary screen (AID 1146); conditions: luminescence, 4.5 h, higher = more signal, called active from +8 up or from −8 down;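 further: PC12 cells with 6xCRE LacZ reporter stimulated by forskolin 10 µM; beta-galactosidase reporter signal reflecting CREB driven transcription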
[5] = biological target: Streptavidin (Streptomyces avidinii) (UniProt P22629); experiment: compounds binding control protein streptavidin – biophysical, small-molecule microarray, 635/667 nm fluorescence, artefact control for SMM compound annotation, primary screen (AID 1147); conditions: higher = more signal;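 further: signal reflects streptavidin binding to arrayed compounds as a control protein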
Sequence of Streptavidin (Streptomyces avidinii) (P22629 whole entry, looked up): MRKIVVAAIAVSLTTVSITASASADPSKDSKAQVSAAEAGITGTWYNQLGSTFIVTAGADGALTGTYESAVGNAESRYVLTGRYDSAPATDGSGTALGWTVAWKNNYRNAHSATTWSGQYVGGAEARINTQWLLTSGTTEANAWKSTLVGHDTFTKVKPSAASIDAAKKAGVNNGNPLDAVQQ

[6] = probe aInhba binding on compound microarray – biochemical, small-molecule microarray, 635/667 nm fluorescence, primary screen (AID 1148); conditions: higher = more signal;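 further: score merges 667nm spot fluorescence with signal-to-noise for antibody binding to printed compounds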
Torsin-1A (Homo sapiens) [7] = biological target: Torsin-1A (Homo sapiens) (UniProt O14656); experiment: TOR1A wild-type binding on microarray – cell lysate, small-molecule microarray, lysate, 635/667 nm, primary screen (AID 1149); conditions: COS7 hTOR1A-WT lysate, 635 nm fluorescence, higher = more signal
Sequence of Torsin-1A (Homo sapiens) (O14656 whole entry, looked up): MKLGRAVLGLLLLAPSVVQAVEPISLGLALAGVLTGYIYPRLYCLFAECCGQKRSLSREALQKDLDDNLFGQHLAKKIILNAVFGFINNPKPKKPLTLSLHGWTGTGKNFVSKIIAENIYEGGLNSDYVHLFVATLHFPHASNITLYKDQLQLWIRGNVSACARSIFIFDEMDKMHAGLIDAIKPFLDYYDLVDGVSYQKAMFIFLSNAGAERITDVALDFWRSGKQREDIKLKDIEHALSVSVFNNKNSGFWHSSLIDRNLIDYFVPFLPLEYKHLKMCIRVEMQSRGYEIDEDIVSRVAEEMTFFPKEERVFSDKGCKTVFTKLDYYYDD

Torsin-1A (Homo sapiens) [8] = biological target: Torsin-1A (Homo sapiens) (UniProt O14656); experiment: torsin A mutant lysate binding on microarrays – cell lysate, small-molecule microarray, COS7 lysate, 635/667 nm fluorescence, primary screen (AID 1150); conditions: COS7 hTOR1A mutant lysate, 635 nm fluorescence, higher = more signal;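 further: score pools 667 nm emission and signal to noise measuring lysate protein binding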
[9] = test system: Sonic hedgehog protein (Shh); experiment: Sonic hedgehog microarray binding compounds – biochemical, small-molecule microarray, 635/667 nm fluorescence, primary screen (AID 1151); conditions: 635 nm fluorescence, higher = more signal;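 further: Shh protein binding to compounds spotted on small-molecule microarray slides; score combines spot fluorescence intensity with signal-to-noise across triplicate slides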
[10] = optical density shifts of acrAB sulA E. coli – strain DRC41, OD650, 48 h, E. coli filamentation inducer project, primary screen (AID 1152); conditions: higher = more signal, called active from +8 up or from −8 down;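 further: E. coli MC1000 strain DRC41 lacking acrAB efflux pump and sulA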
[11] = probe aLefty1 binding on compound microarray – biochemical, small-molecule microarray, 635/667 nm fluorescence, primary screen (AID 1153); conditions: higher = more signal;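 further: score merges spot fluorescence with signal-to-noise ratio from the scanned slide images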
[12] = plasmodial surface anion channel blockers, osmotic lysis – cell-based, P. falciparum Indochina, OD700, 1 h, primary screen (AID 1154); conditions: P. falciparum Indochina infected RBC osmotic lysis, higher = more signal, called active from +8 up or from −8 down
[13] = plasmodial surface anion channel blockers, osmotic lysis – cell-based, P. falciparum Indochina, OD700, 2 h, primary screen (AID 1155);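 further: lysis reports solute entry through the parasite surface anion channel PSAC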; conditions: P. falciparum Indochina infected erythrocytes, higher = more signal, called active from +8 up or from −8 down
[14] = changes in parasitized red cell lysis, either direction – P. falciparum Indochina, OD700, 3 h, PSAC antagonist project, primary screen (AID 1156); conditions: P. falciparum-infected erythrocytes, osmotic lysis, higher = more signal, called active from +8 up or from −8 down
[15] = plasmodial surface anion channel blockers, osmotic lysis – cell-based, P. falciparum Indochina, OD700, 18 h, primary screen (AID 1157); conditions: P. falciparum Indochina infected erythrocytes, osmotic lysis OD700, 18 h; higher = more signal, called active from +8 up or from −8 down
[16] = S6 kinase pathway phospho-S6 level changes – cell-based, A549, cytoblot, luminescence, serum-stimulated, primary screen (AID 1158); conditions: 5 h, higher = more signal;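 further: serum-stimulated A549 lung adenocarcinoma cells; signal is phosphorylated S6 detected by cytoblot immunostaining with HRP secondary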
[17] = biological target: NADPH oxidase 2 (Homo sapiens) (UniProt P04839); experiment: compounds shifting NOX2 Amplex Red fluorescence – cell-based, HEK293-NOX2, PMA-stimulated, NOX inhibitor project, primary screen (AID 1159); conditions: 45 min, higher = more signal, called active from +8 up or from −8 down; further: test concentration not given here
Sequence of NADPH oxidase 2 (Homo sapiens) (P04839 whole entry, looked up): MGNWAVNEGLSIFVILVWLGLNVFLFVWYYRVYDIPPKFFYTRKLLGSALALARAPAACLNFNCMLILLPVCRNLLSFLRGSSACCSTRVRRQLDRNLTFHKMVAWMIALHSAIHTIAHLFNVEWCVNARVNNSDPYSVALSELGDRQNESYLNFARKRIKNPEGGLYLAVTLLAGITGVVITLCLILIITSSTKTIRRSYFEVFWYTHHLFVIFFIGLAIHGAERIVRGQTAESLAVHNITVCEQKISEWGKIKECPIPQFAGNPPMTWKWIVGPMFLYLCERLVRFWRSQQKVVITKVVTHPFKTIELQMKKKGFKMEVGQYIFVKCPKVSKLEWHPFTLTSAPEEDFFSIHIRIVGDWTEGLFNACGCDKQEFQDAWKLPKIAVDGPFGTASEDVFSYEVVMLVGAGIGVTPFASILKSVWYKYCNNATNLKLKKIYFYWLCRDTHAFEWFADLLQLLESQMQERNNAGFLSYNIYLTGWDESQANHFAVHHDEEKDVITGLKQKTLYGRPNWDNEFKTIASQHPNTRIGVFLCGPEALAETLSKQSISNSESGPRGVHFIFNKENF

[18] = biological target: NADPH oxidase 4 (Homo sapiens) (UniProt Q9NPH5); experiment: compounds shifting NOX4 Amplex Red fluorescence – cell-based, HEK293-NOX4, tetracycline-induced, NOX inhibitor project, primary screen (AID 1160); conditions: HEK293-NOX4, Amplex Red H2O2 fluorescence, 45 min; higher = more signal, called active from +8 up or from −8 down
Sequence of NADPH oxidase 4 (Homo sapiens) (Q9NPH5 whole entry, looked up): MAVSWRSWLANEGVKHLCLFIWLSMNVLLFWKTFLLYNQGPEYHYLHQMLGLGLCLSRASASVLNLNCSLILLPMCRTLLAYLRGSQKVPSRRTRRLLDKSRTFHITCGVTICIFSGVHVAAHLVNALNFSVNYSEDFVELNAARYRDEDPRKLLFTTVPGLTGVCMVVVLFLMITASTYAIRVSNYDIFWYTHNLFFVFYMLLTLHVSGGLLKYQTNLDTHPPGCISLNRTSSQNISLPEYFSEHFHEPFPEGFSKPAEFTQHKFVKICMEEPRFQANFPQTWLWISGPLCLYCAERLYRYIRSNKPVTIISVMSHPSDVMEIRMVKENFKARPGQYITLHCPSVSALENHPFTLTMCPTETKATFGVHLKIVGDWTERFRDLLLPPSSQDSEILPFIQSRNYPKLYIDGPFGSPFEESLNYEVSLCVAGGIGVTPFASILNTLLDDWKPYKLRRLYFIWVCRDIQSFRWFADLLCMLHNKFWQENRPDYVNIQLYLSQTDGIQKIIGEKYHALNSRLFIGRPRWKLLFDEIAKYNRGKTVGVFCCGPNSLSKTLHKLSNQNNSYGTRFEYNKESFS

[19] = biological target: NADPH oxidase 5 (Homo sapiens) (UniProt Q96PH1); experiment: compounds shifting NOX5 Amplex Red fluorescence – cell-based, HEK293-NOX5, NOX inhibitor project, primary screen (AID 1161); conditions: HEK293-NOX5, ionomycin, 45 min, higher = more signal
Sequence of NADPH oxidase 5 (Homo sapiens) (Q96PH1 whole entry, looked up): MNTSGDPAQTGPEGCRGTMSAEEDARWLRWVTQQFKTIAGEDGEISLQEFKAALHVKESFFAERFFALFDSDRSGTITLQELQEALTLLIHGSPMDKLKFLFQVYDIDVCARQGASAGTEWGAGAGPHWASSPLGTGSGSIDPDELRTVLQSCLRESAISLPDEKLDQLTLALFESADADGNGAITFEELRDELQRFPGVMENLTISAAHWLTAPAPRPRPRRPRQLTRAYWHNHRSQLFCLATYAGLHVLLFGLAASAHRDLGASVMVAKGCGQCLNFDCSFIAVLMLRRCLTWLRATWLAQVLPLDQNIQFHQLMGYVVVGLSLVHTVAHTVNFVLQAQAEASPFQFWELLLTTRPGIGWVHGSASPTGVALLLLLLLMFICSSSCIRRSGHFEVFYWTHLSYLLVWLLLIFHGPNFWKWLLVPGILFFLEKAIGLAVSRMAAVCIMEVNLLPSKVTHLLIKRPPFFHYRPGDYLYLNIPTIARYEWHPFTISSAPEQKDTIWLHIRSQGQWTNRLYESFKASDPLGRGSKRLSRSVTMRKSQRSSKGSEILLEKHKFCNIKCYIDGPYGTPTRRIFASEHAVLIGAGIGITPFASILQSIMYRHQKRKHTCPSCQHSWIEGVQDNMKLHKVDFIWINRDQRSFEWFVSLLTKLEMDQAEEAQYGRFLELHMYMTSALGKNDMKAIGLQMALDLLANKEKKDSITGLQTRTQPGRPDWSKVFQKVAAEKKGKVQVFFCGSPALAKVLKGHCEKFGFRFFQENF

| Compound | composite z-score [1] | z-score [2] | z-score [3] | z-score [4] | composite z-score [5] | composite z-score [6] | composite z-score (Torsin-1A (Homo sapiens) [7]) | composite z-score (Torsin-1A (Homo sapiens) [8]) | composite z-score [9] | z-score [10] | composite z-score [11] | z-score [12] | z-score [13] | z-score [14] | z-score [15] | z-score [16] | z-score [17] | z-score [18] | z-score [19] |
| --- | --- | --- | --- | --- | --- | --- | --- | --- | --- | --- | --- | --- | --- | --- | --- | --- | --- | --- | --- |
| COCCOC(=O)N1C(=O)[C@@]2(c3cc(C#CCC(C(=O)OC)C(=O)OC)ccc31)[C@H](C(=O)N1CCN(c3ncccn3)CC1)[C@H]1C(=O)O[C@H](c3ccccc3)[C@H](c3ccccc3)N1[C@@H]2c1ccc(O)cc1 | 0.117 | -3.81 (inactive) | -0.671 (inactive) | -0.784 (inactive) | 0.043 | 0.0386 | 0.143 | 0.731 | 1.38 | 3.34 (inactive) | 0.443 | 1.92 (inactive) | -0.0642 (inactive) | -0.504 (inactive) | -1.39 (inactive) | 1.69 | 1.28 (inactive) | 0.7 (inactive) | 1.82 |
| COCC(=C=CC[C@H](O)c1ccc(OCCO)cc1)C[C@H](O)c1ccccn1 | -0.0253 | -0.23 (inactive) | 3.18 (inactive) | -1.44 (inactive) | -0.65 | -0.018 | -0.353 | 0.904 | 1.05 | 1.36 (inactive) | -0.194 | 8.89 (active) | 0.989 (inactive) | 0.938 (inactive) | 0.48 (inactive) | -0.324 | 2.36 (inactive) | 1.71 (inactive) | 1.32 |
| CO[C@H]1COC(=O)[C@@H](OCc2ccccc2)C=C[C@H](C)[C@@H](OC)COC(=O)[C@H](OCc2ccccc2)C=C[C@@H]1C | -0.115 | -2.26 (inactive) | 1.16 (inactive) | -0.672 (inactive) | -0.0864 | -0.0695 | 0.593 | 0.128 | 0.537 | -0.282 (inactive) | -0.0966 | -0.0125 (inactive) | -0.952 (inactive) | -1.35 (inactive) | -1.68 (inactive) | 1.55 | -0.174 (inactive) | 0.433 (inactive) | 0.467 |
| C[C@@H]1C=CCC(=O)OC[C@H]2O[C@@H](C=C[C@@H]2O)[C@H](C)C=CCC(=O)OC[C@H]2O[C@H]1C=C[C@@H]2O | 0.375 | -5.78 (inactive) | 0.247 (inactive) | -0.724 (inactive) | 0.412 | 0.357 | 0.997 | 0.515 | 2.24 | -1.91 (inactive) | 0.596 | 0.43 (inactive) | 0.278 (inactive) | -1.65 (inactive) | -0.725 (inactive) | 2.22 | -1.01 (inactive) | 0.418 (inactive) | 0.0421 |
| C[C@@H]1CC[C@H]2C(=O)N3[C@@H](CC[C@@H](C)[C@@H]3c3cccc(N4CCOCC4)c3)C(=O)N2[C@H]1c1cccc(Br)c1 | 0.205 | -0.167 (inactive) | 4.71 (inactive) | -0.902 (inactive) | 0.63 | 0.0561 | 0.472 | 0.418 | 0.994 | 0.801 (inactive) | -0.0061 | 8.99 (active) | 1.51 (inactive) | 0.826 (inactive) | 0.71 (inactive) | -0.246 | 0.693 (inactive) | 0.815 (inactive) | 0.717 |
| CO[C@H]1O[C@H](CO)[C@@H](OC(=O)Nc2ccccc2)[C@H](OC(=O)Nc2ccc3c(c2)OCO3)[C@@H]1OC(=O)Nc1ccc2c(c1)OCO2 | 0.328 | -3.67 (inactive) | 0.185 (inactive) | -2.4 (inactive) | 0.232 | -0.0079 | 0.433 | 0.876 | 0.599 | 1.44 (inactive) | 0.273 | 9.35 (active) | -0.145 (inactive) | 1.78 (inactive) | -2 (inactive) | 1.27 | 0.679 (inactive) | 0.0792 (inactive) | -0.922 |
| Cc1ccc(S(=O)(=O)c2cc3oc2CC[C@@H](CO)NC(=O)N(C)Cc2cn(nn2)C[C@H](Cc2ccccc2)NC3=O)cc1 | -0.0319 | -0.0124 (inactive) | -0.332 (inactive) | -0.58 (inactive) | -0.183 | -0.0335 | 0.285 | 0.501 | 0.0007 | 3.05 (inactive) | -0.234 | 28.3 (active) | 13.3 (active) | 0.208 (inactive) | 2.03 (inactive) | 0.533 | 0.644 (inactive) | 0.743 (inactive) | 0.648 |
| CCOC(=O)C[C@H]1[C@H](OC(=O)c2cc3ccccc3oc2=O)[C@@H](NC(=O)c2ccc3ccccc3c2)c2cc(OCCCO)ccc2N1C(=O)c1ccc2ccccc2n1 | 0.338 | -0.574 (inactive) | 9.89 (active) | -2.03 (inactive) | 0.895 | 0.0497 | 0.419 | 0.268 | 0.43 | 2.1 (inactive) | 0.19 | 11.1 (active) | 1.42 (inactive) | 0.865 (inactive) | 0.868 (inactive) | 0.63 | 0.985 (inactive) | 0.873 (inactive) | 2.17 |
| CN(C)CCCC[C@@H]1NC(=O)[C@@H]2C[C@H](C(=O)O)[C@H](c3ccc(O)cc3)N2C1=O | 0.471 | -3.87 (inactive) | 0.415 (inactive) | -0.183 (inactive) | 0.0842 | 0.174 | 0.939 | 0.395 | 1.92 | 2.66 (inactive) | 0.616 | 0.847 (inactive) | -1.57 (inactive) | -3.19 (inactive) | -1.98 (inactive) | 1.03 | -2.71 (inactive) | -3.88 (inactive) | -2.48 |
| C=CCc1cccc([C@@H]2[C@@H](C)CC[C@H]3C(=O)N4[C@H](c5cccc(CC=C)c5)[C@@H](C)CC[C@H]4C(=O)N23)c1 | 0.205 | -3.75 (inactive) | 3.64 (inactive) | -0.353 (inactive) | 0.898 | 0.0968 | 0.392 | 0.203 | 0.946 | 0.0258 (inactive) | 0.142 | 5.32 (inactive) | 1.46 (inactive) | 2.14 (inactive) | 0.738 (inactive) | -0.0433 | -0.23 (inactive) | -0.0735 (inactive) | -1.48 |
| C=C(/C(=C/C[C@@H](OC(=O)c1ccncc1)c1ccc(CO)o1)c1cnc2ccccc2c1)C(C)C | 0.117 | -1.35 (inactive) | 2.21 (inactive) | -0.42 (inactive) | 1.72 | 0.0464 | 0.165 | 0.475 | 1.15 | 0.767 (inactive) | 0.0248 | 4.66 (inactive) | 0.231 (inactive) | 0.633 (inactive) | -0.0835 (inactive) | -0.191 | 0.588 (inactive) | -0.649 (inactive) | -1.08 |
| CO[C@@H]1COC(=O)CC=C[C@H](C)COC(=O)[C@H](Cc2ccccc2)NC(=O)CC=C[C@H]1C | -0.108 | -0.87 (inactive) | -0.202 (inactive) | -1.63 (inactive) | -0.457 | -0.438 | 1.46 | 0.793 | 1.73 | 0.106 (inactive) | -0.358 | -0.0544 (inactive) | -0.866 (inactive) | -0.295 (inactive) | -1.49 (inactive) | 0.681 | -0.486 (inactive) | 0.845 (inactive) | 0.528 |
